Common to all, as to format: functional
Test [1] deals with Solute carrier family 2, facilitated glucose transporter member 1 (Homo sapiens) (UniProt P11166). The experiment in a line: ST_JUDE_LEISH: Cytotoxicity at 2uM final concentration against transgenic Leishmania Mexicana promastigotes LmGLUT1 that are glucose transport deficient and complemented with the human glucose transporter GLUT1. Activity is measured by DNA content using SYBR green in vitro.

The target in test [2] is Hexose transporter 1 (Plasmodium falciparum) (UniProt O97467). In words: ST_JUDE_LEISH: Cytotoxicity at 2uM final concentration against transgenic Leishmania Mexicana promastigotes LmPfHT that are glucose transport deficient and complemented with the Plasmodium falciparum hexose transporter. Activity is measured by DNA content using SYBR green in vitro.
Test [3] addresses Glucose transporter (Leishmania mexicana) (UniProt O61059). The experiment in a line: ST_JUDE_LEISH: Cytotoxicity at 2uM final concentration against transgenic Leishmania Mexicana promastigotes LmGT2 that are glucose transport deficient and complemented with the L. Mexicana glucose transporter 2. Activity is measured by DNA content using SYBR green in vitro.

Results on twelve compounds are retold here after ChEMBL document CHEMBL3433997, “St. Jude Leishmania screening dataset” (2016).

The structures appear in SMILES notation.

Solute carrier family 2, facilitated glucose transporter member 1 (Homo sapiens), sequence (P11166 whole entry): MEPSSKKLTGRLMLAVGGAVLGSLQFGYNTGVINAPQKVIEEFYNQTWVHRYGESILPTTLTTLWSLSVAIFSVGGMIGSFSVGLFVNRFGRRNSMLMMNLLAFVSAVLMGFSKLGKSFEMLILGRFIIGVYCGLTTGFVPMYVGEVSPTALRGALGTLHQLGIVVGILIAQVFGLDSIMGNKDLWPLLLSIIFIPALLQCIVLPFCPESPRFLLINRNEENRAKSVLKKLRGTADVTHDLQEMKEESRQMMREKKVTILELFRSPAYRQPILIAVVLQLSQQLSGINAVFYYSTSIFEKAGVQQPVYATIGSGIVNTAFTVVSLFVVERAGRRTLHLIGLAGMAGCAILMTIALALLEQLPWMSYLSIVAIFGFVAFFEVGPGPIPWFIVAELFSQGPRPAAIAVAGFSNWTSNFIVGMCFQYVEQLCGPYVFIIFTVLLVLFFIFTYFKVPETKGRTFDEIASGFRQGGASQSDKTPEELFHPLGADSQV

As to `CN(CCCNCc1ccc2ccccc2c1)CCCNCc1ccc2ccccc2c1`, the values for the inhibition in test [1], in test [2] and in test [3] were 12.4%, 13.7% and 3.29%, respectively.

With `COCCNCc1cccc(-c2ccccc2CN(C(=O)c2ccc3c(c2)OCO3)c2ccc(OC)cc2)c1`, the inhibition (in general, the drop in the measured response relative to a control, in per cent) was 4.69% in test [1], 4.93% in test [2] and 3.25% in test [3].

Turning to `N=C1NC(c2ccccc2)(c2ccccc2)C(=O)N1CC=Cc1ccccc1`, the inhibition is 7.01% in test [1], 8.66% in test [2] and 4.83% in test [3].

`CCNC(=O)Nc1ccc(-c2cnc(N)c(-c3nc4ccc(OC)cc4[nH]3)c2)cc1`: the inhibition in test [1] stood at 3.5%; in test [2], 4.42%; in test [3] it was 3.1%.

As to `CC(C)C[C@H](NC(=O)c1cc2ccccc2s1)C(=O)N[C@H]1CCN(Cc2ccc(OC[C@@H]3CCCN3C)c(Cl)c2)C1`, the inhibition worked out at 10.8% in test [1], 10.6% in test [2] and 8.09% in test [3].

For `Cc1cccc(Nc2nc(C)cc(N3CCCN(CC4CCCCC4)CC3)n2)c1`, the inhibition was -2.84% in test [1], 1.98% in test [2] and -0.15% in test [3].

Turning to `Cc1cccc2nc(-c3ccc(-c4ccc(CN5CCN(C6CCN(C)CC6)CC5)cc4)s3)[nH]c12`, the inhibition in test [1] is 0.65%; in test [2], 1.2%; in test [3] it was -2.96%.

`CCc1cn2c3c(cc(C(=O)N[C@@H](Cc4cccc(Cl)c4)[C@H](O)CNC4CCOCC4)cc13)N(C)S(=O)(=O)CC2`: the inhibition was 2.87% in test [1], -0.33% in test [2] and 1.44% in test [3].

On to `COc1ccc(NC(=O)Nc2ccc(-c3ccc(-c4nc5ccccc5[nH]4)cc3)cc2)cc1`, for which the figures for the inhibition in test [1], in test [2] and in test [3] were 3.84%, 5.18% and 2.97%, respectively.

As to `CCCN(c1ccc(O)c(CN2CCCCC2)c1)c1ccc([N+](=O)[O-])cn1`, the inhibition in test [1] turned out to be 1.28%; in test [2], 0.61%; in test [3] it was 1.09%.

As for `COc1ccccc1CNc1ccnc(N2CC(Oc3ccc(F)cc3)C2)n1`, the inhibition in test [1] is -2.09%; in test [2] it was 0.57%; in test [3], -2.53%.

Consider `c1ccc(CCNCc2ccc(-c3cccc(CNc4ccc5ncccc5c4)c3)cc2)cc1`, for which the inhibition was 14.6% in test [1], 11.7% in test [2] and 11.3% in test [3].
